# The list is not random: actives were taken first. Their share in the collection is about 3.1%.
# PNC assembly inh: blocks assembly of the perinucleolar compartment; PC3M PTB-GFP, PNC prevalence imaging, 16 h; active compounds read low; activity change (PNC), negative = inhibition, % at 10 µM; hit rate 3.1% among 140,000;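 active means readout at or below -70, meaning at least 70% loss of cells showing the perinucleolar compartment, a nuclear body marking cancer cells; inconclusive means readout between -30 and a set limit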;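 further: plate controls were DMSO wells for no effect and camptothecin positive control wells for full effect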
#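 Compounds are pinned in duplicate onto adhered PC3M cells stably expressing GFP-tagged PTB and incubated 16 h at 37 C. Cells are then fixed, nuclei stained with Hoechst, and PNC-positive cells counted.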
# ALOX15B inhib: inhibitors of human 15-lipoxygenase 2 (ALOX15B); purified 15hLO-2, xylenol orange hydroperoxide absorbance; Potency, µM (doses to about 57.1 µM), for inactives: at the highest dose activity change, negative = inhibition, usual class: inhibitors; hit rate 0.56% among 110,000; AID 881; further: potency means the concentration at half of the fitted maximal effect; nearly all actives have a fitted effect of over 60% in size
#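 Purified human 15hLO-2 (50 nM) preincubated 15 min with compound, then 45 uM arachidonic acid for 90 min at RT in 25 mM Hepes pH 7.5, 0.01% Triton X-100. Hydroperoxide detected by Fe-xylenol orange; 573/405 nm absorbance ratio.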
# ALOX12 inhib: 12-hLO (ALOX12) enzyme inhibition. P18054. purified 12-hLO, xylenol orange hydroperoxide absorbance. Potency, µM (series often up to 57.1 µM), without a hit: top-dose activity change, negative = inhibition, actives largely listed as inhibitors. hit rate 0.12% among 150,000; further: potency means the concentration at half of the fitted maximal effect; nearly all actives have a fitted effect of over 55% in size
# Target sequence (P18054 whole entry, looked up): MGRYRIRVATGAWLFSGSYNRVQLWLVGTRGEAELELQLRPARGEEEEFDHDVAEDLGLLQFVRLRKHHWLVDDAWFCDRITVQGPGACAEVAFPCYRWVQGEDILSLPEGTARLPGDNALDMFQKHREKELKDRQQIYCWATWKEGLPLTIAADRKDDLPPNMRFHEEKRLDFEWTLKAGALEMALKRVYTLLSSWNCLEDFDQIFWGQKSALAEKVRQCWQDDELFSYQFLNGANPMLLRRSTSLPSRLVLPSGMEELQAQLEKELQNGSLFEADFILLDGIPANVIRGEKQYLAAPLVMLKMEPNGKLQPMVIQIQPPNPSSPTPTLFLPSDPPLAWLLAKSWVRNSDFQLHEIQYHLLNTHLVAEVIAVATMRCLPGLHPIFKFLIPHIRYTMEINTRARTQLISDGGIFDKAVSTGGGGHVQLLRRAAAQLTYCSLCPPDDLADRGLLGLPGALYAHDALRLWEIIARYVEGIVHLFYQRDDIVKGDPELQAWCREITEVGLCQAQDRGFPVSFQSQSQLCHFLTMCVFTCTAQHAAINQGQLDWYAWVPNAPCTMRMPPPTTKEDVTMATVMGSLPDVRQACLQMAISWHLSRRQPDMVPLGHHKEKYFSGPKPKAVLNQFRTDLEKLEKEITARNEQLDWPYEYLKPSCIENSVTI
#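 Purified human 12hLO (150 nM), preincubated 15 min with compound, then 40 uM arachidonic acid for 30 min, room temperature, Hepes pH 7.0 with 0.01% Triton X-100. Hydroperoxide detected by ferrous iron/xylenol orange; 573/405 nm absorbance ratio gives reaction progress.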
# * marks the source's active call; other numbers are inactive results; ? = inconclusive; . = not tested or not shown; [ ] = another dose, or the depositor's remark. Unless noted, the call rests on the fitted dose curve; in most records, active means well fitted curve in the direction sought with a large enough effect; inconclusive means small, poorly fitted or top-dose-only effect, or another doubt; inactive means no such curve, though single readings can be large; an effect the other way counts as inactive or inconclusive. Unless noted, on the % scale 0 is the no-effect control and ±100 the full control effect.
SMILES,PNC assembly inh,ALOX15B inhib,ALOX12 inhib
O=C(CN1CCN(Cc2ccccc2)CC1)N/N=C/c1c[nH]c2ccccc12,26,.,-3%
CCCCC(=O)OC1CCC2C3CCc4cc(O)ccc4C3CC[C@]12C (some centres undefined),.,-14%,-12%
COc1cc(OC)c(C2CC(=O)N3CN(c4ccc(C)cc4)CSC3=C2C#N)cc1OC (centres undefined),6,?,?
Cc1nn(-c2cc(N3CCCCC3)ccc2N)c(=O)c2ccccc12,-119*,.,-2%
CC(C)c1nc(SCC(=O)N2CCOCC2)c2c(=O)n(C)c(=O)n(C)c2n1,-106*,-3%,4%
N#CCCn1c(=O)c(-c2cccs2)nc2cnc(OCc3ccccc3)nc21,.,6%,-3%
COc1ccc(S(=O)(=O)NCc2csc(C)n2)cc1,-26,1%,-2%
Nc1ncnc2c1ncn2[C@@H]1CCCO1,.,9%,-2%
Cc1ccc(NC(=O)CSc2nnc(NC(=O)CN3CCOCC3)s2)cc1,-117*,1%,2%
COCC(C)NC(=O)c1cccc(Cl)c1 (centres undefined),-29,-3%,0%
CC(C)OC(=O)c1cccc(-c2ccc(C=O)o2)c1,-108*,.,-3%
N#Cc1cccc(NC(=O)CSc2ccc3c4c(cccc24)C(=O)c2ccccc2-3)c1,?,13µM*,-2%
Cc1ccc(-c2cc(-c3ccccc3)[nH]c(=S)c2C#N)cc1,25,6%[11.4 µM],2%
Cc1nc(SCCO)c2oc3ccccc3c2n1,-108*,-4%,7%
CCOC(=O)C1=C([Si](C)(C)C)c2ccccc2N(S(=O)(=O)C(F)(F)F)C1C(=O)OCC (centres undefined),.,5%[0.0915 µM],-8%[0.00818 µM]
O=C(Nc1ccccc1)N1N=C(c2cccs2)CC1c1cccs1 (centres undefined),-102*,.,-1%
O=C(O)c1cc(S(=O)(=O)Nc2cccc(Cl)c2)ccc1O,.,.,0%
CNC1C(O)C2OC3OC(C)CC(=O)[C@@]3(O)O[C@H]2[C@H](NC)C1O (some centres undefined),.,4%,2%
CCOC(=O)C1CCCN(Cc2ccccc2F)C1 (centres undefined),-89*,-9%,-10%
Cc1nnc(NC(=O)C2CCCN(S(=O)(=O)Cc3ccccc3)C2)s1 (centres undefined),33,-10%,-4%
CC(C)NC(=O)N1CC2(CCN(C(=O)c3cc(C(F)(F)F)cc(C(F)(F)F)c3)CC2)C1,.,-1%,4%
Nn1c(SCC(=O)NC2CCCCC2)nnc1-c1ccccc1,?,-1%,-11%
COc1ccccc1NC(=S)N(Cc1ccco1)Cc1cc2ccc(C)c(C)c2[nH]c1=O,-84*,.,-11%
CC(C)(C)NC(=O)Cn1c(SCC(=O)NC2CCCCC2)nc2ccccc21,-100*,2%,0%
C=C[C@@]1(C)CC(=O)[C@@]2(O)[C@@]3(C)[C@H](O)CCC(C)(C)[C@@H]3[C@H](O)[C@H](OC(C)=O)[C@]2(C)O1,.,-4%,-2%
SMILES,PNC assembly inh,ALOX15B inhib,ALOX12 inhib
O=C(Nc1ccccc1)c1cc2ccccc2o1,-100*,.,15%
Cc1cccc(-c2noc(-c3cc4ccccc4oc3=O)n2)c1,-106*,-10%,0%
O=C(NCc1ccccc1F)C1CCCN(C(=O)NC2CCCCC2)C1 (centres undefined),-124*,0%,-1%
Cc1ccc(S(=O)(=O)N2c3ccccc3OCC2c2ccccc2)cc1 (centres undefined),-100*,.,-1%
O=C(O)c1nc2cc(Cl)c(Cl)cc2[nH]c1=O,.,-6%,-7%
O=C(c1[nH]o[n+](=O)c1C(=O)c1csc2ccccc12)c1csc2ccccc12,.,-3%[11.4 µM],-4%[11.4 µM]
COc1cccc(-c2cncnc2NCc2cccc(C)c2)c1,.,46%,.
CCC(CC)C(=O)Nc1cc([N+](=O)[O-])ccc1F,10,.,-1%
CC(C)OCCCNc1ncnc2c1[nH]c1ccccc12,-97*,27%,0%
O=C(/C=C/NCC(=O)c1ccccc1)c1ccc(Br)cc1,-97*,.,-24%
CC(=O)OCC(=O)[C@@]1(O)CC[C@@H]2[C@H]3CCC4=CC(=O)CC[C@]4(C)[C@]3(F)[C@@H](O)C[C@@]21C,.,3%[25.6 µM],5%[25.6 µM]
COc1ccc(NC(=O)N2CC3(CCN(C(=O)c4cnccn4)CC3)C2)cc1,.,6%,-1%
C=CCn1c(SCC(=O)N2CCN(c3ccccc3)CC2)nnc1-c1ccco1,?,1%,3%
CN1CCN(S(=O)(=O)c2ccc(Br)s2)CC1,-12,2%,1%
NCC(=O)N[C@@H](CCCN=C(N)N)C(=O)NCC(=O)N[C@@H](CC(=O)O)C(=O)N[C@@H](CC(N)=O)C(=O)N1CC[C@@H](C(=O)O)C1,.,1%[0.0915 µM],2%[0.00818 µM]
O=C1c2cccc(OCc3ccc(F)cc3)c2CCN1Cc1ccccc1,-82*,.,-5%
Cn1c(=O)c(-c2cccc(F)c2)nc2cncnc21,.,7%,.
CN(C)CCOc1ncnc2c1oc1ccccc12,-112*,3%,7%
Cc1cc(C(=O)Nc2sc3c(c2C#N)CCCC3)no1,-13,.,-11%
O=C(NNC(=O)c1cccnc1SCc1cccc([N+](=O)[O-])c1)c1cccnc1,?,.,1%
O=C(NCCCN1CCOCC1)c1cc(Cl)ccc1[N+](=O)[O-],?,.,-4%
O=C(CSc1nnnn1-c1ccccc1)Nc1nsc(-c2ccc(Cl)cc2)n1,?,6%[2.29 µM],-3%
COc1ccccc1CN1CCCC2(CCN(C(=O)c3ccco3)CC2)C1,.,0%,-1%
CC(O)CO (centres undefined),.,-12%,1%
CCNc1ncc2ncc(=O)n(C3CC3)c2n1,.,20%,.
SMILES,PNC assembly inh,ALOX15B inhib,ALOX12 inhib
CCCC(=O)NC(=S)Nc1ccccc1C(=O)OC,-108*,-10%,1%
CCc1c2c(nc3ccc(OC)cc13)COC2,.,4%,-2%
Nc1nc2c(c(=O)[nH]1)N(C=O)[C@H](CNc1ccc(C(=O)N[C@@H](CCC(=O)O)C(=O)O)cc1)CN2,.,1%[25.6 µM],-3%[25.6 µM]
c1nnc(NC2=NCCCCC2)s1,-19,2%,1%
Cc1cc(C)c2[nH]c(=O)c(CN(CC3CCCO3)C(=S)NCc3ccco3)cc2c1 (centres undefined),-82*,.,1%
COCCn1c(=O)c(-c2cn(C)c3ccccc23)nc2cnc(Oc3ccc(OC)cc3)nc21,.,-3%,-2%
CNCC[C@H](Oc1ccccc1C)c1ccccc1,.,43%,11%
Cc1nnn(C23CC4CC(CC(C(=O)NN)(C4)C2)C3)n1,-114*,.,-4%
COc1ccc(C(=O)N2CCC3(CC2)CN(c2ccccn2)C3)cc1,.,-4%,-2%
COc1ccc(Cc2ccc(OC)c(N)c2)cc1N,?,-1%,5%
COc1cccc2c1C(=O)c1c(O)c3c(c(O)c1C2=O)C[C@](O)(C(C)=O)C[C@H]3O[C@@H]1C[C@H](N)[C@H](O)[C@H](C)O1,.,29%[25.6 µM],-2%[25.6 µM]
NC(=O)c1sc2nc(N3CCOCC3)c3c(c2c1N)CCCC3,-4,-3%,-9%
